44 compounds from PubChem BioAssay AID2685 (National Center for Advancing Translational Sciences (NCATS), 2010) can be followed below.

Molecules are shown by their SMILES. Hit rate of the full screen: of about 320,000 compounds, about 2,100 (0.66%) were called active. Another 53% or so got no clear call; they are omitted. Calls follow the shape of the dose curve; as a rule, active = well fitted inhibition curve with a large enough effect in the signal ratio, with a control signal flat (not every such curve was filed as active); inconclusive = small, poorly fitted or top-dose-only effect, or effect the other way, or a change in a side signal; inactive = flat fitted curve, though single readings scatter; the % refers to the signal ratio. Many of the other results were omitted from the sample, so actives are more common in it than they were.
Potency is read from the fitted curve at half-maximal effect.

The nature of this experiment: qHTS Assay for Lipid Storage Modulators in Drosophila S3 Cells.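 As to cell number change: cells counted by Cell Tracker Red CMTPX staining in the red channel.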 As to lipid storage change, negative = inhibition: % is scaled to controls: 0 for no effect and ±100 for the full control effect. The note with it: BODIPY lipid droplet fluorescence, 18-24 h, cells fed with added oleic acid; cell number change: measured here: cell count max response; series mostly up to 46.1 µM; lipid storage change, negative = inhibition: at the top concentration. From the text: NIH Molecular Libraries Probe Production Centers Network [MLPCN] NIH Chemical Genomics Center [NCGC] MLPCN Grant: 1 R03 MH085686-01 Assay Submitter (PI): Beller, Mathias; Max-Planck-Institut fur Biophysikalische Chemie NCGC Assay Overview: Storing lipids as a reservoir for energy or the anabolism of elementary metabolites is a common feature of probably all cells and is conserved from bacteria to humans. The universal cellular lipid storage organelle is the so-called lipid storage droplet (LD). Although ubiquitous, LDs share a simple structure composed of a hydrophobic core that harbors the storage lipids, which is shielded by a droplet-specific phospholipid monolayer to which proteins are attached. The current model of LD biogenesis involves an incorporation of the lipid core into the membrane leaflets of the endoplasmic reticulum (ER) followed by a subsequent budding-like maturation of a LD, which ultimately pinches off. Once released, LD volume can increase by localized lipogenesis or fusion of existing droplet. Storage lipids are re-mobilized enzymatically by lipase activity. Lipase regulation in the adipocyte is heavily studied and involves multiple components including catecholamine signaling, the LD-associated proteins Perilipin and comparative gene identification (CGI-58) and at least two lipases named hormone sensitive lipase (HSL) and adipocyte triglyceride lipase (ATGL). LD regulation outside of the adipocyte is poorly understood and only few components are known. However, there is an urgent need to learn more about ectopic fat depots as mislocalized storage of lipids, for example in the liver or muscle, is an eminent health problem associated with insulin resistance or the metabolic syndrome. We developed a laser-scanning cytometer assay to enable 1,536-well screening and combined the results of the small molecules screen with an RNAi database based on lipid storage.
Triacsin C (Sigma-Aldrich T-4540), an inhibitor of long-chain fatty acyl CoA synthetase that blocks synthesis of triglycerides, was used as a positive control for lipid under-storage. A total of 23 nL of compound solution of different concentrations were transferred to the assay plates using a Kalypsys pin tool equipped with a 1,536-pin array containing 10-nL slotted pins (FP1S10, 0.457-mm diameter, 50.8 mm long; V&P Scientific). One microliter of oleic acid (400 uM) was added, and the plate was lidded with stainless steel rubber gasket lined lids containing pinholes. […] Fluorescence was detected by excitation of the fluorophores with a 488-nm laser on an Acumen Explorer (TTP Lab Tech). The total intensity in channel 2 (500-530 nm) reflected lipid droplet accumulation. Cells were detected using channel 3 (575-640 nm) with 5-um width and 100-um depth filters. The ratio of the number of objects in PMT channel 2 over the number of objects in PMT channel 3 was also calculated. Percent activity was computed relative to an internal control (100% inhibited lipid droplet deposition due to the presence of 20 uM Triacsin C), which was added to 32 wells/plate.
In general terms: qHTS replaces the single test concentration by a dilution series.
Consider `CCOc1ccc2nc(N3C(=O)/C(=C/c4ccccc4)NC3=S)sc2c1`, for which the Potency was 9.2 µM (active) and the cell number change is -2.65%.
On to `C/C(=N\NC(=O)CCc1ccc(S(=O)(=O)N2CCOCC2)cc1)c1ccccc1Cl`, for which the “lipid storage change, negative = inhibition” value was -11% (inactive) and the cell number change is 15.6%.
Consider `NC(=O)N/N=C/C=C/c1ccccc1`, for which the “lipid storage change, negative = inhibition” value was -3.42% (inactive) and the cell number change amounted to -8.08%.
Regarding `CC(C)NS(=O)(=O)c1ccc(CCC(=O)NCc2ccccn2)cc1`, the “lipid storage change, negative = inhibition” value is 21.7% (inactive) and the cell number change is 6.74%.
The matching figures for `CCCCCCSc1cccc(-c2nc3cc(C)ccn3c2NC2CCCCC2)c1`: -7.42% (inactive) and -11.8%.
For the compound `CN(C)C(=O)c1nc2ccc(Cl)cn2c1CNCc1ccccc1OC(F)(F)F`, the “lipid storage change, negative = inhibition” value was 4.92% (inactive) and the cell number change is -4.39%.
Consider `CC(C)C(NC(=O)OCc1ccccc1)C(=O)NCc1ccc(C(=O)O)cc1` (centres undefined), for which the “lipid storage change, negative = inhibition” value was 19.3% (inactive) and the cell number change is 18%.
The matching figures for `Cc1cc(Br)c2nc3c(c(C(=O)O)c2c1)CCCCC3`: -4.98% (inactive) and -0.276%.
Turning to `COC(=O)[C@@H](Cc1ccccc1)NC(=O)[C@H]1CCC(=O)N1C(=O)OCc1ccccc1`, the Potency was 7.31 µM (active) and the cell number change came out at -26.7%.
Turning to `C=CCNC(=O)c1ccc(N(Cc2ccccc2)S(C)(=O)=O)cc1`, the “lipid storage change, negative = inhibition” value is -16.3% (inactive) and the cell number change came out at -6.36%.
The matching figures for `Cc1noc(C)c1COc1ccccc1C(=O)N(C)Cc1ccc(F)cc1`: 19.1% [at 0.0737 µM] (inactive) and -12.5%.
As for `CCOCc1[nH]c(=S)[nH]c(=O)c1Cc1ccc(OCC)cc1`, the compound was called inactive and the cell number change was determined as 9.42%.
As to `CCc1ccc(-c2cc(C)no2)cc1S(=O)(=O)N1CC(=O)Nc2ccccc21`, the Potency is 4.11 µM (active) and the cell number change was -17.1%.
On to `Cc1ccc2c(c1)C1CN(C)CCC1N2S(=O)(=O)c1cccc(F)c1` (centres undefined), for which the Potency was 14.6 µM (active) and the cell number change was -8.15%.
As to `CCOC(=O)C1(C)NC(c2ccc(O)cc2)C2C(=O)N(c3ccccc3)C(=O)C21` (centres undefined), the Potency was 20.6 µM (active) and the cell number change was 13.7%.
As to `COc1ccccc1NC(=S)NCc1ccc(S(N)(=O)=O)cc1`, the “lipid storage change, negative = inhibition” value was 4.94% (inactive) and the cell number change is 6.14%.
On to `Cc1ccc(NS(=O)(=O)c2cccc(C(=O)NCC(c3ccco3)N3CCCC3)c2)cc1` (centres undefined), for which the outcome was inactive and the cell number change was -2.68%.
Consider `O=C(Nc1ccccn1)c1cc2ccccc2o1`, for which the “lipid storage change, negative = inhibition” value was 2.25% (inactive) and the cell number change is -2.14%.
Turning to `O=C(COC(=O)c1cccc(S(=O)(=O)N2CCc3ccccc32)c1)Nc1ncc(C(F)(F)F)cc1Cl`, the “lipid storage change, negative = inhibition” value is -12.9% (inactive) and the cell number change amounted to -1.02%.
For `CN(C)c1nc(NCc2ccccc2)nc(N/N=C/c2ccc(Br)cc2)n1`, the “lipid storage change, negative = inhibition” value is -0.957% (inactive) and the cell number change came to -3.42%.
Turning to `O=C1C=C(N2CCOCC2)c2ccccc2C1=O`, the Potency was 4.11 µM (active) and the cell number change is -6.93%.
On to `O=C(COC(=O)CCc1c[nH]c2ccccc12)Nc1cc([N+](=O)[O-])ccc1Cl`, for which the “lipid storage change, negative = inhibition” value was 9.58% (inactive) and the cell number change worked out at 17.2%.
For the compound `CC(C)(C)c1ccc(C(=O)Nc2cccc3ncccc23)cc1`, the Potency was 14.6 µM (active).
Turning to `NC(=O)c1nsc(C(=O)N(CC(=O)NC2CCCC2)c2ccc(F)c(Cl)c2)c1N`, the Potency is 0.116 µM (active) and the cell number change is -7.14%.
For `COC(=O)c1ccc(NC(=S)N2CCCC2)cc1`, the compound was called inactive and the cell number change amounted to -8.77%.
For `Cc1cc(C)c(OCCCCCNCCO)c(C)c1`, the Potency is 25.9 µM (active) and the cell number change is -17.5%.
As to `Cc1cc(O)cc2c1C(c1ccc(F)cc1)CC1(CC(C)(C)NC(=S)N1)O2` (centres undefined), the “lipid storage change, negative = inhibition” value was 15.9% (inactive) and the cell number change was 11.1%.
Consider `CC1(C)CC(=O)C2=C(C1)N=C1SCCC(=O)N1C2c1ccccc1` (centres undefined), for which the “lipid storage change, negative = inhibition” value was 18.4% (inactive) and the cell number change came out at 9.02%.
In the case of `O=C(CN1C(=O)c2ccccc2C1=O)OCCOCCN=C1NS(=O)(=O)c2ccccc21`, the “lipid storage change, negative = inhibition” value is 10.3% (inactive) and the cell number change was 10.2%.
For the compound `CCN(c1ccccc1)S(=O)(=O)c1cc(NC(=O)COC(=O)C2CC2)ccc1Cl`, the result was inactive and the cell number change was 6.19%.
For the compound `COc1ccc(Cc2nnc(SCC(=O)Nc3cc(Cl)ccc3C)[nH]c2=O)cc1`, the “lipid storage change, negative = inhibition” value is 19.4% (inactive) and the cell number change is -4.71%.
Consider `CN(C)S(=O)(=O)c1ccc(NC(=O)c2ccc([N+](=O)[O-])cc2)cc1`, for which the “lipid storage change, negative = inhibition” value is -4.71% (inactive) and the cell number change was found to be -1.07%.
The matching figures for `COc1cccc(CNC(=O)c2cc(C3CC3)nc3c2cnn3C(C)C)c1`: -14.5% (inactive) and 5.87%.
Consider `COc1cccc(C(=O)COc2cccc(NC(=O)c3ccco3)c2)c1`, for which the “lipid storage change, negative = inhibition” value was 12.1% (inactive) and the cell number change is 29%.
`O=C(NC1CCCCC1)N(CCN1CCCC1)Cc1cc2cc3c(cc2[nH]c1=O)OCCO3`: the compound was classed as inactive.
As for `COc1ccccc1N(CC(=O)Nc1cccnc1)S(=O)(=O)c1ccccc1`, the outcome was inactive and the cell number change came out at -18%.
Take `COC(=O)Nc1ccc(S(=O)(=O)N2CCN(c3ccc(F)cc3)CC2)cc1`: the compound was called inactive.
Consider `Cc1cc(NC(=O)C(C)SCC(=O)OC(C)C(=O)Nc2ccccc2C)no1` (centres undefined), for which the “lipid storage change, negative = inhibition” value is 27.6% (inactive) and the cell number change came to 31.1%.
Turning to `CC(=O)COc1nc2c(c(-c3ccco3)c1C#N)CCc1ccccc1-2`, the “lipid storage change, negative = inhibition” value was -0.398% (inactive) and the cell number change was 7.55%.
Consider `CCCCC/C=C\C/C=C\C/C=C\C/C=C\CCCC(=O)O`, for which the “lipid storage change, negative = inhibition” value was -8.8% (inactive) and the cell number change turned out to be -29.6%.
For `Cc1ccccc1CN1CCC(n2nccc2NC(=O)CCOc2ccccc2)CC1`, the compound was called inactive.
`Cc1nn(C)c(=S)n1-c1ccc(Cl)cc1`: the “lipid storage change, negative = inhibition” value was -1.67% (inactive) and the cell number change amounted to 4.59%.
In the case of `COC(=O)C1=C(C)N=C2SC(C#N)=C(N)N2C1c1cccc(OC)c1` (centres undefined), the compound was classed as inactive and the cell number change is -6.05%.
The matching figures for `Cc1ccc(OCC(=O)NCCCNC(=O)c2ccncc2)cc1`: “inactive” and 0.901%.
